# A selection: hits, their analogues and other compounds. The true share with any hit is near 4.5%.
# NALP3 yeast inh – blocks the NALP3 inflammasome reconstituted in yeast; hit rate 0.39% among 330,000; inhibition, % at 10 µM; AID 2825; Yeast reconstituted NLRP3/ASC/caspase-1, beta-gal luminescence, 24 h;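 active = inhibition of 50% or more; inactive = inhibition below 50%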
# TIM10 inh – TIM10 yeast growth inhibition | S. cerevisiae TIM10 strain growth, BacTiter-Glo luminescence, 24 h | inhibition, % at 10 µM | hit rate 1.4% among 330,000;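 active = inhibition of 40% or more at the single tested concentration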;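 note: wild-type TIM10 isogenic control strain grown at permissive 25 °C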
# tim23-1 inh – growth inhibitors of tim23-1 mutant yeast. S. cerevisiae tim23-1 growth, BacTiter-Glo luminescence, 24 h. inhibition, % at 20 µM. hit rate 1.3% among 330,000. AID 463212;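 active = growth inhibition of the mutant yeast at or above 50%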;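 note: temperature-sensitive mutant grown at 25 °C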
# PfHsp90 set2 – reduces growth (ATP signal) of yeast expressing P. falciparum Hsp90 | S. cerevisiae expressing PfHsp90, BacTiter-Glo ATP, 48 h; yeast lacking PDR1 and PDR3 efflux regulators | inhibition, % at 9.4 µM | hit rate 0.32% among 310,000;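 active = every replicate shows inhibition above about 80%, whatever the replicate mean, limit read from the data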
# tim10-1 inh – tim10-1 yeast growth inhibition; hit rate 2.2% among 330,000; S. cerevisiae tim10-1 ts strain growth, BacTiter-Glo, 24 h; AID 463190; inhibition, % at 20 µM;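 active = inhibition of at least 40%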;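 note: mutant grown at 25 °C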
# SKKanGAS inh – inhibitors of SKKanGAS S. pyogenes growth in kanamycin (SK-promoter or general growth effect). BacTiter-Glo, 6 h. inhibition, % at 7.5 µM. hit rate 1.3% among 300,000. AID 1662;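 active = mean replicate score, as percent of positive control median, at least 50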;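 note: strain carries kanamycin resistance gene driven by streptokinase promoter and grows in 40 µg/ml kanamycin; loss of luminescence reflects streptokinase promoter inhibition or plain growth inhibition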
# tim10-1 confirm – tim10-1 yeast growth inhibition, confirmed; shares compounds with tim10-1 inh; S. cerevisiae tim10-1 ts strain growth, BacTiter-Glo, 24 h; inhibition, % at 20 µM; hit rate 56% among 7,400; AID 463213;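 active = inhibition of yeast growth at or above a set limit in either of two repeat tests at 20 µM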;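 note: tim10-1 mutant grown at permissive 25 °C to find synthetic lethal compounds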
# tim10 confirm – confirmation of TIM10 yeast growth inhibitors. shares compounds with TIM10 inh. S. cerevisiae tim10 strain growth, BacTiter-Glo luminescence, 24 h. inhibition, % at 10 µM. hit rate 63% among 4,600. AID 463215;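 active = inhibition of yeast growth at or above a set limit in either of two replicates at 10 µM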; note: this counterscreen used the strain with wild-type TIM10
# tim23-1 confirm – confirmation of tim23-1 mutant yeast growth inhibitors. shares compounds with tim23-1 inh. S. cerevisiae tim23-1 growth, BacTiter-Glo luminescence, 24 h. inhibition, % at 20 µM. hit rate 83% among 4,400;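 active = inhibition above about 39% in either of two replicate wells at 20 µM, limit read from the data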;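 note: temperature-sensitive tim23-1 mutant grown at 25 °C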
# A number is an active result; i = inactive; nt = no result given.
SMILES,NALP3 yeast inh,TIM10 inh,tim23-1 inh,PfHsp90 set2,tim10-1 inh,SKKanGAS inh,tim10-1 confirm,tim23-1 confirm,others
CC(=O)N1CCN(C(=O)CSc2ncnc3sc(C)c(C)c23)CC1,i,i,i,i,i,nt,nt,nt,
N/C(=N\OC(=O)c1cc(-c2ccccc2)nc2ccccc12)c1ccccn1,i,84,81,i,54,i,31,63,tim10 confirm=89
O=C(NNC(=O)C1CC1c1ccccc1)Nc1ccccc1 (configuration not stated),i,i,i,i,i,i,nt,nt,
Cc1ccc(O)c(Sc2cc(C)ccc2O)c1,i,i,53,i,47,i,i,45,
Cc1ccc(OC(C)C(=O)Nc2ncc(Cl)cc2Cl)c([N+](=O)[O-])n1 (configuration not stated),i,i,i,i,i,nt,nt,nt,
CCN1/C(=C/c2ccc3cc(C)ccc3[n+]2C)Sc2ccc3sccc3c21,nt,nt,nt,i,nt,nt,nt,nt,
COC(=O)c1cc(OC)c(OC)cc1NC(=S)NC(=O)c1ccco1,i,i,i,i,i,i,nt,nt,
Cn1ccsc1=NC(=O)c1ccc(S(=O)(=O)C(F)F)cc1,i,i,i,i,i,i,nt,nt,
COc1ccc(/C(N)=N/OC(=O)c2cc(-c3ccccc3)nc3ccccc23)cc1,i,82,79,i,67,i,63,76,tim10 confirm=75
Cc1ccc(C(=O)/C=C/c2ccc(-c3ccc(C)cc3)o2)cc1,i,57,60,i,63,i,64,76,tim10 confirm=66
Fc1ccc(-n2cc(-c3ccccc3)c3c(=S)nc[nH]c32)cc1,i,i,65,i,63,65,i,i,
CC(=O)Nc1ccc(C(=O)Nc2nc(-c3ccccn3)cs2)cc1,i,i,i,i,i,i,nt,nt,
CC1=CC(=NOC(=O)c2cccc([N+](=O)[O-])c2)C=C(C)C1=O,i,i,57.3,i,45.0,i,35.7,64.2,
COc1cc(OC)cc(C2=NC3(CCC(C)CC3)NC2=S)c1 (configuration not stated),i,i,i,i,i,i,nt,nt,
Cc1cc(OC(=O)c2cccc(C(F)(F)F)c2)c([N+](=O)[O-])c(=O)[nH]1,i,i,i,i,i,i,nt,nt,
CCOc1ccc(C(C)=O)cc1COC(=O)c1ccccc1C(=O)N(C)Cc1ccccc1,i,i,i,i,i,nt,nt,nt,
CCC(C)(C)C1CCc2[nH]nc(C(=O)NC3CCCC3)c2C1 (configuration not stated),i,i,59,i,42,nt,35,57,
Cc1ccc(C)c(/C=C2\N=C(c3ccccc3F)OC2=O)c1,i,46,53,i,40,i,57,54,tim10 confirm=53
c1ccc(C2=NN(c3ccccc3)CC2)cc1,i,i,i,i,i,i,nt,nt,
CCOC(=O)COc1c(C=O)cc(Br)cc1OC,i,65,61,nt,45,i,36,75,tim10 confirm=53
COc1ccc(CCNC(=O)C2CCN(S(=O)(=O)N3CCC(C)CC3)CC2)cc1OC,i,i,i,i,i,i,nt,nt,
CCC(C)(C)C1CCc2[nH]nc(C(=O)NCc3ccc(OC)cc3)c2C1 (configuration not stated),i,i,i,i,i,nt,nt,nt,
Cc1cc(C)c(C(=O)C(C)OC(=O)C2=COCCO2)cc1C (configuration not stated),i,i,i,i,i,i,nt,nt,
N/C(=N\OC(=O)c1ccco1)c1cccc(Br)c1,i,61,64,i,56,i,56,45,tim10 confirm=54
Cc1ccc(CSC2=Nc3ccccc3C3=NC(=O)CN23)cc1,i,i,i,i,i,i,nt,nt,
SMILES,NALP3 yeast inh,TIM10 inh,tim23-1 inh,PfHsp90 set2,tim10-1 inh,SKKanGAS inh,tim10-1 confirm,tim23-1 confirm,others
CCOc1ccc(C(C)=O)cc1N1C(=O)C2C3C=CC(C3)C2C1=O (configuration not stated),i,i,i,nt,i,i,nt,nt,
S=C(Nc1ccccc1)N1CCn2c1nc1ccccc12,i,42.1,66.3,i,55.5,i,33.1,54.7,tim10 confirm=44.0
O=C(CCNC(=O)c1ccco1)NNC(=O)c1ccc(Br)cc1,nt,nt,nt,i,nt,nt,nt,nt,
Cc1ccc(-n2cc(-c3ccccc3)c3c(=O)[nH]cnc32)cc1,i,49,57,i,48,i,32,43,tim10 confirm=i
O=C1SC(SCc2ccccc2)=N/C1=C\c1ccco1,i,43,54,i,57,i,40,58,tim10 confirm=49
O=C(O)CCCCCNS(=O)(=O)c1ccc2c(c1)OCCO2,i,i,i,i,i,i,nt,nt,

# Bioassay records: PubChem BioAssay, several laboratories
